# In PubChem BioAssay (NCI):
# This is part of a sample that, as a whole, favours compounds with a hit. Of some 79,000 tested, about 15% had one in any assay. Unmarked numbers belong to inactive results. Active and inactive are the calls of the source. Rule as the data show it: active = growth inhibition above about 70%; inactive = the rest.
# Legend:
# [1] = NCI Yeast Anticancer Drug Screen. Data for the rad52 strain (AID 147);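 also: 0% = growth of vehicle-treated control cultures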; conditions: S. cerevisiae rad52 mutant growth inhibition, hits give high values
# How it was run: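 Growth of repair-deficient yeast cells was compared between compound-treated and vehicle-treated cultures to give percent inhibition.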
# [2] = NCI Yeast Anticancer Drug Screen. Data for the wt1 strain (AID 149);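 also: 0% = growth of vehicle-treated wt1 cultures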; conditions: S. cerevisiae wt1 strain (SPY 50644) growth inhibition, hits give high values
# How it was run: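 Compounds are added to wt1 yeast cultures. Growth is then measured. Inhibition is expressed relative to vehicle-treated controls.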
# [3] = NCI Yeast Anticancer Drug Screen. Data for the rad50EPP+ strain (AID 151);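 also: 0% = growth of vehicle-treated control cultures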; conditions: S. cerevisiae rad50 mutant strain, hits give high values
# How it was run: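 Measured: growth inhibition of rad50EPP+ yeast. Reference: vehicle-treated controls. Screen uses strains with defined genetic alterations in DNA damage repair or cell cycle control.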
# [4] = NCI Yeast Anticancer Drug Screen. Data for the mgt1 strain (AID 153); conditions: S. cerevisiae mgt1 mutant growth inhibition, hits give high values
# How it was run: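 Compounds were applied to mgt1 mutant yeast, and growth was then compared against vehicle-treated control cultures to give percent inhibition.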
# [5] = NCI Yeast Anticancer Drug Screen. Data for the rad50 strain (AID 155);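 also: 0% = growth of vehicle-only cultures of the same strain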; conditions: S. cerevisiae rad50 strain growth inhibition, hits give high values
# How it was run: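 Inhibition values express reduced yeast growth in compound-treated cultures relative to vehicle-treated controls.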
# [6] = NCI Yeast Anticancer Drug Screen. Data for the mec2-1 strain (AID 157); conditions: S. cerevisiae mec2-1 strain, hits give high values
# How it was run: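 Compounds were applied to mec2-1 yeast cells. Their growth was then compared with that of vehicle-treated cultures to give growth inhibition.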
# [7] = NCI Yeast Anticancer Drug Screen. Data for the rad14 strain (AID 159);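 also: 0% = growth of vehicle-treated control cultures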; conditions: S. cerevisiae rad14 strain growth inhibition, hits give high values
# How it was run: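 A mutant yeast strain defective in DNA damage repair is treated with compound; inhibition of its growth is scored against untreated, vehicle-exposed cultures.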
# [8] = NCI Yeast Anticancer Drug Screen. Data for the sgs1 mgt1 strain (AID 161);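 also: 0% = growth of cultures given vehicle only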; conditions: S. cerevisiae sgs1 mgt1 strain, hits give high values
# How it was run: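 Growth of a repair-deficient yeast mutant was monitored after compound treatment and expressed as inhibition relative to vehicle-treated cultures.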
# [9] = NCI Yeast Anticancer Drug Screen. Data for the CLN2oe strain (AID 163);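 also: 0% = growth of vehicle-only control cultures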; conditions: S. cerevisiae CLN2oe strain, hits give high values
# How it was run: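 Cells of an engineered yeast line with disturbed cell-cycle regulation are treated with compound. Inhibition of growth is then calculated relative to the vehicle-treated reference.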
# [10] = NCI Yeast Anticancer Drug Screen. Data for the cln2 rad14 strain (AID 165);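 also: 0% = growth equal to vehicle treated cultures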; conditions: S. cerevisiae cln2 rad14 strain, hits give high values
# How it was run: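 Strain: cln2 rad14 yeast, altered in cell cycle control and DNA damage repair. Read-out: growth inhibition vs vehicle.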
# [11] = NCI Yeast Anticancer Drug Screen. Data for the bub3 strain (AID 167); conditions: S. cerevisiae bub3 mutant strain, hits give high values
# How it was run: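 Steps: expose the mutant yeast strain to compound; grow alongside vehicle-treated cultures; measure growth; express inhibition against the vehicle cultures.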
# [12] = NCI Yeast Anticancer Drug Screen. Data for the wt2 strain (AID 169);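 also: 0% = growth of vehicle-treated yeast cultures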; conditions: S. cerevisiae wt2 strain growth inhibition, hits give high values
# How it was run: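 Growth of compound-treated yeast is measured and expressed as inhibition relative to vehicle-only controls.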
# [13] = NCI Yeast Anticancer Drug Screen. Data for the mlh1 strain (AID 171);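 also: 0% = growth of vehicle-treated control cultures of the same strain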; conditions: S. cerevisiae mlh1 strain growth inhibition, hits give high values
# How it was run: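 Test agents were incubated with yeast bearing a defined DNA damage repair or cell cycle control alteration; values are growth inhibition normalised to vehicle-treated cultures.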
# [14] = NCI Yeast Anticancer Drug Screen. Data for the sgs1 strain (AID 173);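 also: 0% = growth of vehicle-only control cultures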; conditions: S. cerevisiae sgs1 mutant, hits give high values
# How it was run: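 Strain with an altered DNA repair or cell cycle pathway exposed to compound. Growth then measured. Value = inhibition versus vehicle control.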
# [15] = NCI Yeast Anticancer Drug Screen. Data for the mlh1 rad18 strain (AID 175); conditions: S. cerevisiae mlh1 rad18 strain growth inhibition, hits give high values
# How it was run: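 A repair-deficient yeast strain is exposed to test compound, and growth is scored relative to vehicle-treated controls.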
# [16] = NCI Yeast Anticancer Drug Screen. Data for the rad18 strain (AID 177); conditions: S. cerevisiae rad18 mutant growth inhibition, hits give high values
# How it was run: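 DNA-repair-defective yeast; compound treatment; growth inhibition scored against vehicle.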
# [17] = at 5.0 µM (retest, dose inferred, filed as 0.5)
# [18] = at 50.0 µM (retest, dose inferred, filed as 5.0)
smiles,measurement,setting,value
O=C(NCCCCN1CC2CCCC2C1)C(C1CCCCC1)C1CCCCC1 (stereo unspecified),growth inhibition,[1]; at 1.2 µM,11%
same,growth inhibition,[1]; at 3.7 µM,12%
same,growth inhibition,[1]; at 11.0 µM,35%
same,growth inhibition,[1]; at 33.0 µM,76% (active)
same,growth inhibition,[1]; at 100.0 µM,98% (active)
same,growth inhibition,[2]; at 1.2 µM,3%
same,growth inhibition,[2]; at 3.7 µM,6%
same,growth inhibition,[2]; at 11.0 µM,14%
same,growth inhibition,[2]; at 33.0 µM,75% (active)
same,growth inhibition,[2]; at 100.0 µM,97% (active)
same,growth inhibition,[3]; at 1.2 µM,0%
same,growth inhibition,[3]; at 3.7 µM,1%
same,growth inhibition,[3]; at 11.0 µM,2%
same,growth inhibition,[3]; at 33.0 µM,3%
same,growth inhibition,[3]; at 100.0 µM,-3%
same,growth inhibition,[4]; at 1.2 µM,4%
same,growth inhibition,[4]; at 3.7 µM,5%
same,growth inhibition,[4]; at 11.0 µM,40%
same,growth inhibition,[4]; at 33.0 µM,94% (active)
same,growth inhibition,[4]; at 100.0 µM,98% (active)
same,growth inhibition,[5]; at 1.2 µM,7%
same,growth inhibition,[5]; at 3.7 µM,4%
same,growth inhibition,[5]; [17],35%
same,growth inhibition,[5]; at 11.0 µM,34%
same,growth inhibition,[5]; at 33.0 µM,85% (active)
same,growth inhibition,[5]; [18],94% (active)
same,growth inhibition,[5]; at 50.0 µM,67.2%
same,growth inhibition,[5]; at 100.0 µM,79% (active)
same,growth inhibition,[6]; at 1.2 µM,13%
same,growth inhibition,[6]; at 3.7 µM,15%
same,growth inhibition,[6]; [17],17%
same,growth inhibition,[6]; at 11.0 µM,39%
same,growth inhibition,[6]; at 33.0 µM,86% (active)
same,growth inhibition,[6]; [18],93% (active)
same,growth inhibition,[6]; at 50.0 µM,5.4%
same,growth inhibition,[6]; at 100.0 µM,98% (active)
same,growth inhibition,[7]; at 1.2 µM,9%
same,growth inhibition,[7]; at 3.7 µM,12%
same,growth inhibition,[7]; at 11.0 µM,52%
same,growth inhibition,[7]; at 33.0 µM,97% (active)
same,growth inhibition,[7]; at 100.0 µM,99% (active)
same,growth inhibition,[8]; [17],23%
same,growth inhibition,[8]; [18],90% (active)
same,growth inhibition,[8]; at 50.0 µM,76.7% (active)
same,growth inhibition,[9]; at 1.2 µM,11%
same,growth inhibition,[9]; at 3.7 µM,13%
same,growth inhibition,[9]; at 11.0 µM,32%
same,growth inhibition,[9]; at 33.0 µM,87% (active)
same,growth inhibition,[9]; at 100.0 µM,98% (active)
same,growth inhibition,[10]; [17],22%
same,growth inhibition,[10]; [18],96% (active)
same,growth inhibition,[10]; at 50.0 µM,43.9%
same,growth inhibition,[11]; at 1.2 µM,10%
same,growth inhibition,[11]; at 3.7 µM,11%
same,growth inhibition,[11]; [17],94% (active)
same,growth inhibition,[11]; at 11.0 µM,42%
same,growth inhibition,[11]; at 33.0 µM,90% (active)
same,growth inhibition,[11]; [18],99% (active)
same,growth inhibition,[11]; at 50.0 µM,61.5%
same,growth inhibition,[11]; at 100.0 µM,98% (active)
same,growth inhibition,[12]; at 1.2 µM,2%
same,growth inhibition,[12]; at 3.7 µM,5%
same,growth inhibition,[12]; at 11.0 µM,25%
same,growth inhibition,[12]; at 33.0 µM,93% (active)
same,growth inhibition,[12]; at 100.0 µM,98% (active)
same,growth inhibition,[13]; at 1.2 µM,7%
same,growth inhibition,[13]; at 3.7 µM,5%
same,growth inhibition,[13]; at 11.0 µM,25%
same,growth inhibition,[13]; at 33.0 µM,91% (active)
same,growth inhibition,[13]; at 100.0 µM,99% (active)
same,growth inhibition,[14]; at 1.2 µM,9%
same,growth inhibition,[14]; at 3.7 µM,11%
same,growth inhibition,[14]; at 11.0 µM,34%
same,growth inhibition,[14]; at 33.0 µM,94% (active)
same,growth inhibition,[14]; at 100.0 µM,98% (active)
same,growth inhibition,[15]; [17],16%
same,growth inhibition,[15]; [18],96% (active)
same,growth inhibition,[15]; at 50.0 µM,73% (active)
same,growth inhibition,[16]; at 1.2 µM,16%
same,growth inhibition,[16]; at 3.7 µM,23%
same,growth inhibition,[16]; at 11.0 µM,49%
same,growth inhibition,[16]; at 33.0 µM,90% (active)
same,growth inhibition,[16]; at 100.0 µM,98% (active)
c1ccc2c(c1)ccn2CCc1c[nH]c2ccccc12,growth inhibition,[1]; at 1.2 µM,-35%
same,growth inhibition,[1]; at 3.7 µM,-37%
same,growth inhibition,[1]; at 11.0 µM,-20%
same,growth inhibition,[1]; at 33.0 µM,31%
same,growth inhibition,[1]; at 100.0 µM,97% (active)
same,growth inhibition,[2]; at 1.2 µM,-16%
same,growth inhibition,[2]; at 3.7 µM,-31%
same,growth inhibition,[2]; at 11.0 µM,-19%
same,growth inhibition,[2]; at 33.0 µM,21%
same,growth inhibition,[2]; at 100.0 µM,95% (active)
same,growth inhibition,[3]; at 1.2 µM,-33%
same,growth inhibition,[3]; at 3.7 µM,-5%
same,growth inhibition,[3]; at 11.0 µM,23%
same,growth inhibition,[3]; at 33.0 µM,41%
same,growth inhibition,[3]; at 100.0 µM,55%
same,growth inhibition,[4]; at 1.2 µM,-26%
same,growth inhibition,[4]; at 3.7 µM,-26%
same,growth inhibition,[4]; at 11.0 µM,-4%
same,growth inhibition,[4]; at 33.0 µM,33%
same,growth inhibition,[4]; at 100.0 µM,96% (active)
same,growth inhibition,[5]; at 1.2 µM,-20%
same,growth inhibition,[5]; at 3.7 µM,-20%
same,growth inhibition,[5]; [17],-13%
same,growth inhibition,[5]; at 11.0 µM,-5%
same,growth inhibition,[5]; at 33.0 µM,34%
same,growth inhibition,[5]; [18],48%
same,growth inhibition,[5]; at 50.0 µM,91% (active)
same,growth inhibition,[5]; at 100.0 µM,98% (active)
same,growth inhibition,[6]; at 1.2 µM,-24%
same,growth inhibition,[6]; at 3.7 µM,-23%
same,growth inhibition,[6]; [17],-5%
same,growth inhibition,[6]; at 11.0 µM,-27%
same,growth inhibition,[6]; at 33.0 µM,0%
same,growth inhibition,[6]; [18],1%
same,growth inhibition,[6]; at 50.0 µM,93.4% (active)
same,growth inhibition,[6]; at 100.0 µM,96% (active)
same,growth inhibition,[7]; at 1.2 µM,-16%
same,growth inhibition,[7]; at 3.7 µM,-29%
same,growth inhibition,[7]; at 11.0 µM,-28%
same,growth inhibition,[7]; at 33.0 µM,6%
same,growth inhibition,[7]; at 100.0 µM,97% (active)
same,growth inhibition,[8]; [17],-10%
same,growth inhibition,[8]; [18],25%
same,growth inhibition,[8]; at 50.0 µM,57.9%
same,growth inhibition,[9]; at 1.2 µM,7%
same,growth inhibition,[9]; at 3.7 µM,21%
same,growth inhibition,[9]; at 11.0 µM,12%
same,growth inhibition,[9]; at 33.0 µM,48%
same,growth inhibition,[9]; at 100.0 µM,95% (active)
same,growth inhibition,[10]; [17],-1%
same,growth inhibition,[10]; [18],52%
same,growth inhibition,[10]; at 50.0 µM,91.7% (active)
same,growth inhibition,[11]; at 1.2 µM,15%
same,growth inhibition,[11]; at 3.7 µM,18%
same,growth inhibition,[11]; [17],-19%
same,growth inhibition,[11]; at 11.0 µM,39%
same,growth inhibition,[11]; at 33.0 µM,79% (active)
same,growth inhibition,[11]; [18],70% (active)
same,growth inhibition,[11]; at 50.0 µM,89.7% (active)
same,growth inhibition,[11]; at 100.0 µM,95% (active)
same,growth inhibition,[12]; at 1.2 µM,-29%
same,growth inhibition,[12]; at 3.7 µM,-28%
same,growth inhibition,[12]; at 11.0 µM,-20%
same,growth inhibition,[12]; at 33.0 µM,20%
same,growth inhibition,[12]; at 100.0 µM,97% (active)
same,growth inhibition,[13]; at 1.2 µM,-18%
same,growth inhibition,[13]; at 3.7 µM,-14%
same,growth inhibition,[13]; at 11.0 µM,-6%
same,growth inhibition,[13]; at 33.0 µM,15%
same,growth inhibition,[13]; at 100.0 µM,97% (active)
same,growth inhibition,[14]; at 1.2 µM,-38%
same,growth inhibition,[14]; at 3.7 µM,-38%
same,growth inhibition,[14]; at 11.0 µM,-20%
same,growth inhibition,[14]; at 33.0 µM,20%
same,growth inhibition,[14]; at 100.0 µM,95% (active)
same,growth inhibition,[15]; [17],3%
same,growth inhibition,[15]; [18],51%
same,growth inhibition,[15]; at 50.0 µM,91.4% (active)
same,growth inhibition,[16]; at 1.2 µM,-42%
same,growth inhibition,[16]; at 3.7 µM,-46%
same,growth inhibition,[16]; at 11.0 µM,-23%
same,growth inhibition,[16]; at 33.0 µM,9%
same,growth inhibition,[16]; at 100.0 µM,98% (active)
